# Results reported in PubChem BioAssay AID624260 (Broad Institute, 2012).
# Among all 44,000 compounds or so, about 30 (0.07%) were called active. About 1% were inconclusive and are not listed. The list comes from a sample in which actives are over-represented; it also holds similar structures and randomly drawn compounds. A number with no mark means an inactive call. Rule as the data show it: active = inhibition above about 54% (passing the limit was not always enough); inconclusive = no clear call, values can overlap the other calls.
# Biological target: Histone-lysine N-methyltransferase NSD2 (Homo sapiens) (UniProt O96028)
# Test: NSD2 histone methyltransferase activity blockers – biochemical, plate reader, single point, primary screen (AID 624260);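 also: inhibitors reduce the monomethyl H3K36 fluorescence signal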
# Conditions: NSD2-SET H3K36me1 DELFIA fluorescence, at 12.5 µM, hits give high values
# Histone-lysine N-methyltransferase NSD2 (Homo sapiens), sequence (O96028 whole entry, looked up): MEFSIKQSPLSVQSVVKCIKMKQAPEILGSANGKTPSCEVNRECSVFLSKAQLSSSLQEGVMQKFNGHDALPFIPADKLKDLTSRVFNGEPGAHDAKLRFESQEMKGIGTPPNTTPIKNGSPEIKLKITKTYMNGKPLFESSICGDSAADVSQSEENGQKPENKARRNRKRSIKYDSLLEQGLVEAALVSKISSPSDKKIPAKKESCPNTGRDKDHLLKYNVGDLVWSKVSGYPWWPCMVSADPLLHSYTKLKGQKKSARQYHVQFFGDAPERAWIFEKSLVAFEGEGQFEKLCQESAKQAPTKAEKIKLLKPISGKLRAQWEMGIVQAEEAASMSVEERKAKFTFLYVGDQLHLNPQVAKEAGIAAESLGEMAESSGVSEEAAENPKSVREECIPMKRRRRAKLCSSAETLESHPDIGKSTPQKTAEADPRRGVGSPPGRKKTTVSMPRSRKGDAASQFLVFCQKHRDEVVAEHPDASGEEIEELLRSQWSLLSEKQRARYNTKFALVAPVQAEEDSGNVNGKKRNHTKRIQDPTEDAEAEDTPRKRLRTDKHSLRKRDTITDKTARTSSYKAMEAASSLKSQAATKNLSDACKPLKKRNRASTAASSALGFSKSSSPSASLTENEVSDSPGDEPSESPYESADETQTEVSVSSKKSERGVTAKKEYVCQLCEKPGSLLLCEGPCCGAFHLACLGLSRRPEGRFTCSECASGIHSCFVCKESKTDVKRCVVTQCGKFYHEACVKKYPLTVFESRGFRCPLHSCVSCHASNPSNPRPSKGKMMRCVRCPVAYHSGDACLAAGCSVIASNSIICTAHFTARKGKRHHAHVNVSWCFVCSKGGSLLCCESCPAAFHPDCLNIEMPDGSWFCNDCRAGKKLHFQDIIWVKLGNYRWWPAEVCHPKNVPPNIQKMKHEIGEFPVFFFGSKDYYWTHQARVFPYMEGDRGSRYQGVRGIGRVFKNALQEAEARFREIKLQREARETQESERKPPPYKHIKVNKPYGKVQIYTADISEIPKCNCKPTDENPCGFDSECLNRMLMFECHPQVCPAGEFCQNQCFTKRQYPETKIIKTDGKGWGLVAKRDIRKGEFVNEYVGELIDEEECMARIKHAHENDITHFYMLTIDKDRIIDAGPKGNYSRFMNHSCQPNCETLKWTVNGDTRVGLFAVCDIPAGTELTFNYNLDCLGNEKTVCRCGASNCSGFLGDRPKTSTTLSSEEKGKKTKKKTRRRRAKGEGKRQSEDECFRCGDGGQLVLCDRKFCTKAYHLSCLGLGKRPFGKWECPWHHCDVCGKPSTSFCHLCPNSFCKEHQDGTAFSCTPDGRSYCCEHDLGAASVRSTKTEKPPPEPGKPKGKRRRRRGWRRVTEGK
row,Structure (SMILES),inhibition
1,C[C@H]1CN([C@@H](C)CO)C(=O)c2cc(-c3ccncc3)cnc2O[C@H]1CN(C)C(=O)c1cccc(F)c1,-1.28%
2,C[C@H](CO)N1C[C@H](C)[C@@H](CN(C)Cc2ccccc2)OCCCC[C@H](C)Oc2ccc(NC(=O)Cc3ccccc3)cc2C1=O,-3.29%
3,Cc1noc(C)c1NC(=O)Nc1ccc2c(c1)CC(=O)N([C@@H](C)CO)C[C@@H](C)[C@H](CN(C)Cc1ccc(Oc3ccccc3)cc1)O2,-7.73%
4,COc1ccc(CN(C)C[C@@H]2OCCCC[C@@H](C)Oc3ccc(NS(=O)(=O)c4ccc(F)cc4)cc3C(=O)N([C@@H](C)CO)C[C@H]2C)cc1,-2.7%
5,CCC(=O)N(C)C[C@@H]1Oc2ncc(C#CCc3ccccc3)cc2C(=O)N([C@H](C)CO)C[C@H]1C,-13.4%
6,COc1ccccc1CNC(=O)C[C@@H]1C[C@@H]2c3cc(NC(=O)C4CCOCC4)ccc3O[C@@H]2[C@@H](CO)O1,-2.77%
7,C[C@@H]1CN([C@H](C)CO)S(=O)(=O)c2ccc(Br)cc2O[C@@H]1CN(C)Cc1cncnc1,1.53%
8,COC(=O)C[C@@H]1C[C@H]2c3cc(NC(=O)CN(C)C)ccc3O[C@H]2[C@H](CO)O1,6.16%
9,Cc1ccc(-c2cnc3c(c2)C(=O)N([C@H](C)CO)C[C@@H](C)[C@H](CN(C)Cc2ccccc2C(=O)O)O3)cc1,12.9%
10,CCCNC(=O)N(C)C[C@H]1Oc2ncc(-c3cccc(C#N)c3)cc2C(=O)N([C@@H](C)CO)C[C@H]1C,-7.82%
11,C[C@H]1CN([C@@H](C)CO)C(=O)c2cc(-c3ccncc3)cnc2O[C@@H]1CN(C)C(=O)c1cccc(F)c1,-0.363%
12,C[C@H]1CN([C@@H](C)CO)C(=O)c2cccc(NC(=O)Nc3ccc(C(F)(F)F)cc3)c2O[C@H]1CN(C)CC1CCCCC1,1.34%
13,C/C=C/c1ccc2c(c1)O[C@H](CN(C)C(=O)Nc1ccccc1)[C@H](C)CN([C@@H](C)CO)S2(=O)=O,-4.94%
14,C[C@H](CO)N1C[C@H](C)[C@@H](CN(C)Cc2ccc(C(F)(F)F)cc2)Oc2ccc(NC(=O)Cn3cnnn3)cc2CC1=O,-8%
15,C[C@H](CO)N1C[C@H](C)[C@@H](CN(C)S(=O)(=O)c2ccc(Cl)cc2)Oc2ccc(NS(C)(=O)=O)cc2CC1=O,1.76%
16,Cc1ccc(-c2ccc3c(c2)O[C@H](CN(C)C(=O)Nc2ccc(C(F)(F)F)cc2)[C@@H](C)CN([C@H](C)CO)S3(=O)=O)cc1,-7.32%
17,C/C=C/c1ccc2c(c1)O[C@@H](CN(C)C(=O)C1CCOCC1)[C@H](C)CN([C@H](C)CO)S2(=O)=O,12.8%
18,C[C@H](O)C#Cc1cnc2c(c1)C(=O)N([C@@H](C)CO)C[C@H](C)[C@@H](CN(C)C(=O)c1ccncc1)O2,0.0295%
19,C[C@@H]1CN([C@@H](C)CO)C(=O)Cc2cc(NS(=O)(=O)c3ccc(Cl)cc3)ccc2O[C@H]1CN(C)C(=O)Nc1cccc2ccccc12,-4.23%
20,C[C@@H]1CN([C@H](C)CO)S(=O)(=O)c2ccc(C#C[C@@H](C)O)cc2O[C@H]1CN(C)C(=O)C1CCCCC1,-2.77%

row,Structure (SMILES),inhibition
1,C[C@H](CO)N1C[C@H](C)[C@@H](CN(C)C(=O)Nc2ccc3c(c2)OCO3)Oc2ccc(NS(=O)(=O)c3ccc(Cl)cc3)cc2CC1=O,1.14%
2,CC(C)CC#Cc1cnc2c(c1)C(=O)N([C@@H](C)CO)C[C@H](C)[C@@H](CN(C)S(=O)(=O)c1cn(C)cn1)O2,2.14%
3,COc1ccccc1NC(=O)N[C@H]1CC[C@@H](CC(=O)NCc2ccc(Cl)c(Cl)c2)O[C@H]1CO,-9.36%
4,CCCNC(=O)C[C@H]1C[C@@H]2c3cc(NC(=O)c4ccc5c(c4)OCO5)ccc3O[C@@H]2[C@@H](CO)O1,7.66%
5,COCC#Cc1ccc2c(c1)O[C@@H](CN(C)S(C)(=O)=O)[C@H](C)CN([C@H](C)CO)S2(=O)=O,-5.23%
6,C[C@@H]1CN([C@@H](C)CO)S(=O)(=O)c2ccc(C#CCN(C)C)cc2O[C@@H]1CN(C)S(=O)(=O)c1cccc(F)c1,-0.392%
7,COc1cccc(S(=O)(=O)N(C)C[C@H]2Oc3cc(C#CCN(C)C)ccc3S(=O)(=O)N([C@H](C)CO)C[C@H]2C)c1,1.49%
8,O=C(C[C@H]1C[C@H]2c3cc(NC(=O)Nc4ccc(F)cc4)ccc3O[C@H]2[C@H](CO)O1)NCC1CC1,5.06%
9,C[C@H](O)C#Cc1ccc2c(c1)O[C@@H](CN(C)C(=O)C1CC1)[C@H](C)CN([C@H](C)CO)S2(=O)=O,3.98%
10,C[C@H](CO)N1C[C@H](C)[C@H](CN(C)CC2CCCC2)Oc2ncc(Br)cc2C1=O,0.26%
11,CCCC#Cc1ccc2c(c1)O[C@H](CN(C)C(=O)c1ccncc1)[C@H](C)CN([C@H](C)CO)S2(=O)=O,5.45%
12,C/C=C/c1ccc2c(c1)O[C@H](CN(C)C(=O)CN(C)C)[C@H](C)CN([C@@H](C)CO)S2(=O)=O,1.3%
13,CNC[C@@H]1OCCCC[C@H](C)Oc2ccc(NS(=O)(=O)c3ccc(F)cc3)cc2C(=O)N([C@@H](C)CO)C[C@@H]1C,-5.42%
14,CCCN(C)C[C@H]1Oc2cc(C#CCC(C)C)ccc2S(=O)(=O)N([C@H](C)CO)C[C@H]1C,0.338%
15,Cc1ccc(S(=O)(=O)N(C)C[C@@H]2Oc3ccc(NC(=O)C4CCCCC4)cc3CC(=O)N([C@@H](C)CO)C[C@H]2C)cc1,-6.23%
16,COCC#Cc1ccc2c(c1)O[C@@H](CN(C)Cc1cccnc1)[C@@H](C)CN([C@H](C)CO)S2(=O)=O,5.56%
17,CN(C)C(=O)C[C@H]1C[C@H]2c3cc(NC(=O)Nc4ccccc4F)ccc3O[C@H]2[C@@H](CO)O1,2.09%
18,CC(C)CC#Cc1ccc2c(c1)O[C@H](CN(C)C(=O)CC1CC1)[C@@H](C)CN([C@@H](C)CO)S2(=O)=O,-15.5%
19,CC(=O)N(C)C[C@H]1Oc2cc(C#CCN(C)C)ccc2S(=O)(=O)N([C@H](C)CO)C[C@H]1C,-0.922%
20,COc1ccc(NC(=O)N(C)C[C@H]2Oc3cc(C#CCN(C)C)ccc3S(=O)(=O)N([C@@H](C)CO)C[C@@H]2C)cc1,5.29%

row,Structure (SMILES),inhibition
1,C[C@@H]1CN([C@@H](C)CO)C(=O)c2cc(C#Cc3ccncc3)cnc2O[C@@H]1CN(C)C(=O)CN(C)C,3.43%
2,C[C@@H]1CN([C@@H](C)CO)C(=O)c2cc(-c3cccc(F)c3)cnc2O[C@@H]1CN(C)Cc1ccccc1,-9.63%
3,C[C@H](CO)N1C[C@H](C)[C@@H](CN(C)S(=O)(=O)c2cccs2)Oc2ccc(NC(=O)Nc3ccc(C(F)(F)F)cc3)cc2CC1=O,-1.82%
4,CC(C)CC#Cc1cnc2c(c1)C(=O)N([C@@H](C)CO)C[C@@H](C)[C@@H](CN(C)C(=O)c1cccnc1)O2,-0.174%
5,CN(C)C(=O)C[C@@H]1C[C@@H]2c3cc(NC(=O)C4CCOCC4)ccc3O[C@@H]2[C@@H](CO)O1,-0.279%
6,O=C(C[C@H]1C[C@@H]2c3cc(NC(=O)c4cccnc4)ccc3O[C@@H]2[C@@H](CO)O1)NCc1ccccc1F,-0.738%
7,Cc1noc(C)c1NC(=O)Nc1ccc2c(c1)C(=O)N([C@@H](C)CO)C[C@H](C)[C@@H](CN(C)Cc1ccncc1)OCCCC[C@@H](C)O2,-3.95%
8,O=C(C[C@H]1C[C@H]2c3cc(NC(=O)CC4CC4)ccc3O[C@H]2[C@H](CO)O1)NCc1ccccn1,-2.07%
9,CC(C)NC(=O)N(C)C[C@H]1Oc2ncc(C#CC3(O)CCCC3)cc2C(=O)N([C@H](C)CO)C[C@@H]1C,-3.09%
10,C[C@H](CO)N1C[C@H](C)[C@@H](CN(C)S(=O)(=O)c2ccc(F)cc2)Oc2ccc(NC(=O)CCCCCC(=O)Nc3ccccc3N)cc2CC1=O,-1.08%
11,C[C@H]1CN([C@@H](C)CO)S(=O)(=O)c2ccc(-c3ccncc3)cc2O[C@@H]1CN(C)C(=O)CC1CC1,-0.24%
12,C[C@H](CO)N1C[C@H](C)[C@@H](CN(C)S(=O)(=O)c2cccc(F)c2)Oc2ncc(-c3cccc(F)c3)cc2C1=O,-2.04%
13,CC(C)CC#Cc1ccc2c(c1)O[C@@H](CN(C)C(=O)c1ccccc1F)[C@H](C)CN([C@H](C)CO)S2(=O)=O,-7.41%
14,C/C=C/c1cnc2c(c1)C(=O)N([C@@H](C)CO)C[C@@H](C)[C@H](CN(C)Cc1ccccc1)O2,1.34%
15,C/C=C/c1ccc2c(c1)O[C@H](CN(C)C(C)=O)[C@H](C)CN([C@H](C)CO)S2(=O)=O,8.37%
16,COc1ccc(NC(=O)N(C)C[C@H]2Oc3ncc(C#C[C@@H](C)O)cc3C(=O)N([C@H](C)CO)C[C@H]2C)cc1,-13%
17,C[C@H](CO)N1C[C@H](C)[C@H](CN(C)Cc2ccccc2)OCCCC[C@H](C)Oc2ccc(NC(=O)c3ccccc3)cc2C1=O,8.82%
18,C[C@H](CO)N1C[C@H](C)[C@H](CN(C)Cc2ccncc2)Oc2cc(-c3cncnc3)ccc2S1(=O)=O,-4.69%
19,CN(C)CC(=O)Nc1ccc2c(c1)[C@H]1C[C@@H](CC(=O)NCc3ccc(-c4ccccc4)cc3)O[C@H](CO)[C@H]1O2,3.66%
